Measurements reported in PubChem BioAssay (NCI).
Compounds without any hit were thinned out: in the full panel of roughly 79,000, 15% have a hit. Activity calls are given as the source filed them. Rule as the data show it: active = growth inhibition above about 70%; inactive = the rest. *1 amine or outer side, *2 acyl side, *3 side chain or, on linkers, in order; H or OH if unused. Where a SMILES comes first, the peptide text is derived from it. [ ]: non-standard residue; d: D form. The star is where a group is joined. X17 = CC(=O)N(C)SCC(N[*:1])C(=O)[*:2]; Fmoc = O=C(OCC1c2ccccc2-c2ccccc21)*; For = O=C*

Assays:
[1] = NCI Yeast Anticancer Drug Screen. Data for the rad50 strain (AID 155);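 also: 0% = growth of vehicle-only cultures of the same strain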; settings: S. cerevisiae rad50 strain growth inhibition; at 50.0 µM; active compounds read high
Procedure, shortened: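 DNA repair mutant yeast, compound exposure, growth read-out; inhibition is taken relative to vehicle.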

[2] = NCI Yeast Anticancer Drug Screen. Data for the mec2-1 strain (AID 157); settings: S. cerevisiae mec2-1 strain, at 50.0 µM, active compounds read high
Procedure, shortened: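 Vehicle-treated cultures served as reference for growth inhibition of compound-exposed mec2-1 yeast.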

[3] = NCI Yeast Anticancer Drug Screen. Data for the sgs1 mgt1 strain (AID 161);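 also: 0% = growth of cultures given vehicle only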; settings: S. cerevisiae sgs1 mgt1 strain, at 50.0 µM, active compounds read high
Procedure, shortened: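 Read-out: growth inhibition vs vehicle controls. Cells: mutant yeast strain deficient in DNA damage repair.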

[4] = NCI Yeast Anticancer Drug Screen. Data for the cln2 rad14 strain (AID 165);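 also: 0% = growth equal to vehicle treated cultures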; settings: S. cerevisiae cln2 rad14 strain, at 50.0 µM, active compounds read high
Procedure, shortened: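 Each compound was tested on cln2 rad14 yeast. Inhibition of growth was calculated against vehicle-exposed controls.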

[5] = NCI Yeast Anticancer Drug Screen. Data for the bub3 strain (AID 167); settings: S. cerevisiae bub3 mutant strain, at 50.0 µM, active compounds read high
Procedure, shortened: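 In this screen, a yeast mutant lacking normal mitotic checkpoint function is challenged with compound. Relative growth versus vehicle gives the inhibition value.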

[6] = NCI Yeast Anticancer Drug Screen. Data for the mlh1 rad18 strain (AID 175); settings: S. cerevisiae mlh1 rad18 strain growth inhibition; at 50.0 µM; active compounds read high
Procedure, shortened: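 Vehicle-treated cultures served as the reference for growth inhibition in a yeast strain carrying DNA damage repair alterations exposed to each compound.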

Measured: growth inhibition

O=C(NC(=S)c1ccco1)NS(=O)(=O)c1ccc(Cl)cc1
inactive: [1] 8.35% | [2] 7.05% | [3] 12.2% | [4] 16.2% | [5] 20.4% | [6] 29.4%

O=C(O)CSC(CC(=O)O)C(=O)O (stereo not given)
inactive: [1] 10.3% | [2] -9.4% | [3] 17.7% | [4] 8.85% | [5] 21.6% | [6] 4.25%

OC1(CCC2OCCO2)c2ccccc2-c2ccccc21
inactive: [1] -3.9% | [2] 7.05% | [3] 7.85% | [4] 25.4% | [5] 15.8% | [6] 2.85%

CC(=O)N(C)SCC(NC(=O)C(Cc1ccccc1)NC(=O)OCC1c2ccccc2-c2ccccc21)C(=O)NC(Cc1ccccc1)C(=O)NC(Cc1cn(C=O)c2ccccc12)C(=O)NC(CCCCNC(=O)OCC1c2ccccc2-c2ccccc21)C(=O)NC(C(=O)NC(CSN(C)C(C)=O)C(=O)NC(C(N)=O)C(C)O)C(C)O (stereo not given) (Fmoc-F[X17]FW(For)K(Fmoc)T[X17]T-NH2; configuration not given here)
inactive: [3] 65.1%
active: [1] 86.7% | [2] 81.3% | [4] 82.2% | [5] 82.2% | [6] 84%

COC(=O)c1ccccc1NC(=O)/C(=N\NC(C)(C)C)C(C#N)c1nc(-c2ccc([N+](=O)[O-])cc2)cs1 (stereo not given)
inactive: [1] -4.35% | [2] 14% | [3] -0.6% | [4] 18.6% | [5] 26.1% | [6] -8.3%

Cc1ccc(N=C2OC(=O)c3ccccc32)cc1
inactive: [1] -3.8% | [2] -4% | [3] 0.1% | [4] -39.5% | [5] 9.9% | [6] 32.7%

O=CNC(NC=O)NC=O
inactive: [1] -3.4% | [2] -2.2% | [3] -2.15% | [4] 15.2% | [5] -4.3% | [6] 0.95%

COC(=O)[C@]1(C)CCC[C@@]2(C)[C@H]1CC=C1C=C(C(C)C)CC[C@@H]12
inactive: [1] 50% | [2] 1.15% | [3] 22.8% | [4] 4.6% | [5] -1.95% | [6] 24.4%

O=c1c2ccccc2c(=O)n2n1C1CCC2C1
inactive: [1] 7.05% | [2] -0.55% | [3] -7.9% | [4] -3.75% | [5] 1.85% | [6] -6.15%

NC1CC(=O)C(CC2C(=O)CC(N)CC2=O)C(=O)C1 (stereo not given)
inactive: [1] -1.3% | [2] 0.05% | [3] 3.35% | [4] -1.8% | [5] -1.15% | [6] -3.65%

CCCCCOP(=O)(Cc1ccc(Cl)cc1)OCCCCC
active: [1] 99.6% | [2] 99.7% | [3] 99.5% | [4] 99.5% | [5] 99.4% | [6] 99.5%

CC1CC2=C(C(=O)c3ccccc3C2=O)C(C)O1 (stereo not given)
inactive: [1] 3.15% | [2] -29.5% | [3] -4.4% | [4] -31.7% | [5] 41.5% | [6] 9.1%

N#Cc1c(CC(=O)O)cc(=O)n2c1[nH]c1ccccc12
inactive: [1] -13.9% | [2] -12.9% | [3] -1.9% | [4] 13.4% | [5] -11.9% | [6] -10.3%

Cc1ccc(NC(=O)c2cc(S(=O)(=O)n3cc[nH]c3=O)c(S)cc2Cl)cc1
inactive: [1] 14.5% | [2] -5.85% | [3] 23.9% | [4] 8.65% | [5] -4.75% | [6] 34%

C/C(CC(=O)Nc1cccc([N+](=O)[O-])c1)=N\NC(=O)C[n+]1ccccc1
inactive: [1] 15.5% | [2] -16.9% | [3] -0.65% | [4] 19.1% | [5] 0.5% | [6] -3.35%

CC(C)(C)C(=O)C1C(=O)c2ccccc2C1=O
inactive: [1] 50.6% | [2] 21.8% | [3] 54% | [4] -35.5% | [5] 5.95% | [6] 31.9%

NC(N)=NC(N)=Nc1ccc(N=C(N)N=C(N)N)cc1
inactive: [1] 3.55% | [2] -12.7% | [3] -6.2% | [4] -0.75% | [5] 10.2% | [6] -1.3%

COc1ccc(NC(=O)c2cc3cc(N=Nc4ccc(Br)cc4)ccc3oc2=O)cc1
inactive: [1] -30.9% | [2] 14.4% | [3] -15.2% | [4] 0.05% | [5] -28.5% | [6] -17.6%

CC1(C)CC(=O)C(C(c2ccccc2)C2C(=O)CC(C)(C)CC2=O)C(=O)C1
inactive: [1] 4% | [2] -8.9% | [3] 1.8% | [4] 2.6% | [5] 6.5% | [6] 7%

O=C1C2=C(c3ccccc31)C(c1ccccc1Cl)N1C(=O)CSC1=N2 (stereo not given)
inactive: [1] 67.9% | [2] 50.2% | [3] 53.5% | [4] 48.6% | [5] 53.8% | [6] 60%

CCCC(O)C(CC)[N+](=O)[O-] (stereo not given)
inactive: [1] 13.6% | [2] 0.95% | [3] 5% | [4] 3.65% | [5] 0.1% | [6] 5.75%

C/C(=N\Nc1ccc2ccccc2n1)c1ccccc1O
inactive: [1] -19% | [2] -25.4% | [3] -37.3% | [4] -25.8% | [5] -66.5% | [6] -3.5%

CN1CCN(CC2C(=O)C3CCC2C3)CC1 (stereo not given)
inactive: [1] 4.6% | [2] -20.4% | [3] -18.4% | [4] -7.85% | [5] -22.7% | [6] -10.3%

COC(=O)/C(C)=C/C=C/C(OC)C(OC(N)=O)/C(C)=C/C(C)C(O)C(CC(C)CC1=C(N)C(=O)C=C(N)C1=O)OC (stereo not given)
inactive: [1] 9.4% | [2] 10.3% | [3] -6.8% | [4] 46.9% | [5] 5.9% | [6] -18%

CC(O)C(O)C(O)C(=O)C=O (stereo not given)
inactive: [1] 5.8% | [2] 29.1% | [3] 6.1% | [4] 14.2% | [5] -25.4% | [6] 10.4%

CC1(C)CCCCC1/C=C/C(CC(O)(C(F)(F)F)C(F)(F)F)=N\Nc1ccc([N+](=O)[O-])cc1[N+](=O)[O-] (stereo not given)
inactive: [1] 15.1% | [2] 9.1% | [3] 4.65% | [4] 18.1% | [5] 16.1% | [6] 26.6%

COc1cc(CCNC2=CC(=O)c3cccnc3C2=O)ccc1O
inactive: [1] 36.4% | [2] 24.1% | [3] 40.2% | [4] 11.8% | [5] 3.8% | [6] 48.2%

Cc1ccc(NC(=O)c2ccccc2N)cc1
inactive: [1] -0.9% | [2] -8.5% | [3] -0.95% | [4] -16.8% | [5] -12.4% | [6] 18%

CCOC(=O)CCC1CCCCC1
inactive: [1] -1.1% | [2] -8.15% | [3] -19.4% | [4] 0.65% | [5] -3.2% | [6] 8.15%

N#CC(C#N)=NO (tested in a mixture with another compound)
inactive: [1] 11.8% | [2] 6.6% | [3] -7.7% | [4] -0.75% | [5] 5.3% | [6] 5.75%

COc1cc(OC)cc(C2OC3=C(Nc4ccccc4N3)C2=O)c1 (stereo not given)
inactive: [1] 12.8% | [2] 16.1% | [3] 23.2% | [4] 19.4% | [5] 19.4% | [6] 28.1%

CCOC(=O)NC(Nc1cccc(C(F)(F)F)c1)(C(F)(F)F)C(F)(F)F
inactive: [1] 1.45% | [2] -10.3% | [3] -38.5% | [4] 7.7% | [5] -15.6% | [6] -3.3%

C1CCCCC2(CCCCCCCCC3(CCC1)OCCO3)OCCO2
inactive: [1] -2% | [2] -21.2% | [3] -8.5% | [4] 25.6% | [5] 1.1% | [6] -5.25%

CC1=C(C(=O)NNC(=O)c2ccccc2O)CC(C(=O)NNC(=O)c2ccccc2O)=C(C)N1
inactive: [1] 45.5% | [2] 40.5% | [3] 10.5% | [4] 17.2% | [5] 64.2% | [6] 32.4%

Cc1cccc(N(CCOS(C)(=O)=O)CCOS(C)(=O)=O)c1
inactive: [1] -8.6% | [2] -2.2% | [3] 14% | [4] -47.4% | [5] -5.2% | [6] -10.9%
